Compound activity deposited in PubChem BioAssay by several laboratories.
Compounds with a hit are over-represented: about 3.4% of the library has one in this group of screens.
TRPM1 prom inh = reduces MITF-dependent TRPM1 promoter luciferase signal; SK-MEL-5 TRPM1 promoter luciferase, 24 h; inhibition, % at 12.5 µM; 330,000 tested, 0.83% active;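 active = mean inhibition across replicates of 60% or more, whatever share of single replicates reaches that level; inconclusive = some that reach 60%, reason not given; inactive = mean inhibition across replicates below 60%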
HIF-2a inh = blocks HIF-2a reporter activity; 786-0 RCC cells HIF-2a reporter, luciferase luminescence, overnight; inhibition, % at 18.8 µM; 360,000 tested, 0.72% active; AID 624352;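 active = inhibition of the luminescence signal of 40% or more relative to plate controls, in a single-dose primary screen at 18.75 µM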
LMP1 NFkB inh = inhibitors of Epstein-Barr LMP1-induced NF-kappaB reporter; inhibition, % at 12.5 µM; AID 504558; 350,000 tested, 0.69% active; LMP1-induced NF-kappaB luciferase reporter cells, luminescence; in the data active = inhibition above about 41%; inconclusive = no clear call, values can overlap the other calls;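 note: 0% = neutral control wells and 100% = reference inhibitor control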
TWEAK-Fn14 inh = blocks TWEAK-Fn14 interaction in a reporter cell assay; 360,000 tested, 2% active; AID 1159606; inhibition, % at 10 µM; TWEAK-stimulated Fn14 reporter cells, luciferase luminescence, 8 h; in the data active = inhibition above about 50%
TROY signal inh = TROY signaling inhibition; Q293 LMP1-TROYcd NF-kB luciferase reporter, 4 h; inhibition, % at 10 µM; 360,000 tested, 0.98% active; AID 1347056;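 active = compounds whose plate-normalised and pattern-corrected inhibition of the luciferase reporter signal at the single screening dose is 50% or more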
Shn3 3UTR inh = inhibitors of Schnurri-3 3'UTR reporter in osteoblasts; inhibition, % at 12.5 µM; AID 588674; Clone20 osteoblast Shn3 3'UTR firefly luciferase, 24 h; 360,000 tested, 0.52% active;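 active = mean inhibition of at least 75% with every replicate also reaching 75%; inconclusive = mean inhibition at least 75% but some replicate below; inactive = mean inhibition below 75%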;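 note: 0% = median of neutral control wells and 100% = pilot-screen positive control compound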
Active calls of the source: *; ? = inconclusive; / = not tested or not shown.

SMILES	TRPM1 prom inh	HIF-2a inh	LMP1 NFkB inh	TWEAK-Fn14 inh	TROY signal inh	Shn3 3UTR inh
O=C(Nc1nccs1)C1CCCN1/C=C/C(=O)C(F)(F)F (centres undefined)	-11	-10	-6	-15	11	-50
CCN(CC)c1ccc(C(=C2C=CC(=[N+](CC)CC)C=C2)c2ccccc2)cc1	109*	84*	95*	107*	89*	97*
Cc1onc(-c2ccccc2)c1NC(=O)OC(C)c1cccnc1 (centres undefined)	/	6	-2	87*	-12	-4
COc1ccc(S(=O)(=O)N2CCN(C(=O)c3ccc(COc4ccccc4)o3)CC2)cc1	/	2	10	-11	9	-5
COC(=O)Cc1cc(OC)c(OC)cc1Cc1cc(OC)c(OC)cc1CC(=O)OC	-6	-3	5	7	11	-20
Cn1c(-c2ncc(F)cc2F)cc2onc(-c3c(F)cccc3Cl)c2c1=O	-83	-212	-19	-17	-27	-215
O=C(CCC1N=C2c3ccccc3N=C(SCC(=O)NCC3CCCO3)N2C1=O)NCc1ccc(F)cc1 (centres undefined)	5	14	-6	8	-2	-8
CN(C)c1ccc(N/C=C/C(=O)c2ccco2)cc1	-18	-29	-6	86*	-14	-3
CCN(CC)c1ccc2cc(C(N)=O)c(=O)oc2c1	-31	-113	-6	-21	-58	-13
CC(=O)Oc1ccc2ccccc2c1C(NC(=O)Cc1ccccc1)c1ccc(Cl)cc1 (centres undefined)	10	11	-6	55*	36	7
CC(C)c1ccc(NC(=O)C(c2ccccc2)N(C)C(=O)CCc2c[nH]c3ccccc23)cc1 (centres undefined)	-5	-2	-6	-14	-5	-24
COc1ccc(CN2C(=O)c3ccccc3C2c2nnnn2C(C)C)cc1 (centres undefined)	/	7	/	-5	-5	/
CSc1ccccc1C(=O)N1CCc2ccc(NC(=O)c3ccccn3)cc2C1	/	-164	-23	60*	74*	-34
Cc1ccc(NC(=O)C2C3C=CC4(O3)C2C(=O)N(CCN2CCOCC2)C4C(=O)NC2CCCCC2)cc1C (centres undefined)	-3	-1	0	88*	-3	-4
CCOc1ccc(CN2CCN(Cc3c(C)nn(CC)c3C)CC2CCO)cc1 (centres undefined)	-6	6	1	76*	0	11
O=[N+]([O-])c1cc([N+](=O)[O-])c2oc(-c3ccccc3)c(Br)c2c1O	9	-16	2	36	69*	1
Cc1ccc(-c2csc(N3CCN(c4cc5c(cc4Cl)nc(C)n5CCN4CCCCC4)CC3)n2)cc1	-8	1	1	-22	4	4
O=C1C(Nc2ccc(O)cc2)=C/C(=N/S(=O)(=O)c2cccs2)c2ccccc21	108*	40*	96*	95*	58*	100*
Cc1cc(-c2nc3ncccc3o2)ccc1NC(=O)c1ccc([N+](=O)[O-])o1	-3	-2	-6	-3	-15	-9
Cc1oc(-c2cc(F)ccc2F)nc1CN1CCN(c2ncnc3ccccc23)CC1	20	26	19	52*	28	75
CC(C)(C)NC(=O)COC(=O)C1c2ccccc2Oc2ccccc21	-3	12	-3	5	-7	-6
NC(=O)c1c(-c2ccc(Cl)cc2Cl)csc1NC(=O)Cc1ccccc1	-12	-21	11	76*	20	62
Cc1ccc(C(=O)/C=C2\NCC(C)NC2=O)cc1 (centres undefined)	11	-8	23	54*	/	30
CCCOc1ccc(F)cc1-c1cc(C(=O)Nc2ccc(C)c(NS(C)(=O)=O)c2)[nH]n1	/	7	/	59*	41	18
NC(=S)n1[nH]c(-c2ccc([N+](=O)[O-])cc2)c(N=Nc2cccc(Cl)c2)c1=O	31	-70	13	72*	56*	64
CC(/C=N\N1CCN(c2ccc(Cl)cc2)CC1)=C\c1ccccc1	11	20	4	-6	62*	-6
O=C1C(=Cc2ccc(F)cc2)CCc2ccccc21	/	-155	/	70*	27	/
Cc1ccc(C)c(S(=O)(=O)NCc2ccc3c(c2)OCO3)c1	/	9	-1	14	-2	7
